Molecules are shown by their SMILES. Compounds without any hit were thinned out: in the full panel of roughly 79,000, 15% have a hit. Values without a mark were called inactive. Calls of active or inactive are those of the source. Cut-off read from the data, not from the text of the source: active = growth inhibition above about 70%; inactive = the rest.

Assay [1] in a line: NCI Yeast Anticancer Drug Screen. Data for the rad50 strain (AID 155).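 Note: 0% = growth of vehicle-only cultures of the same strain.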 The following applies: S. cerevisiae rad50 strain growth inhibition; at 50.0 µM; hits give high values. In a few lines: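 Growth of the mutant yeast was measured after compound exposure and referenced to vehicle-treated cultures.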
Assay [2] is described as follows: NCI Yeast Anticancer Drug Screen. Data for the mec2-1 strain (AID 157). The settings on record: S. cerevisiae mec2-1 strain, at 50.0 µM, hits give high values. The essentials:
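Using mec2-1 yeast: add compound, measure growth, express inhibition versus vehicle-treated cultures.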

Assay [3] can be described thus: NCI Yeast Anticancer Drug Screen. Data for the sgs1 mgt1 strain (AID 161).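 Note: 0% = growth of cultures given vehicle only.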 The following applies: S. cerevisiae sgs1 mgt1 strain, at 50.0 µM, hits give high values. The essentials: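 Growth of a repair-deficient yeast mutant was monitored after compound treatment and expressed as inhibition relative to vehicle-treated cultures.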
The nature of assay [4]: NCI Yeast Anticancer Drug Screen. Data for the cln2 rad14 strain (AID 165).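 Note: 0% = growth equal to vehicle treated cultures.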 The following applies: S. cerevisiae cln2 rad14 strain, at 50.0 µM, hits give high values. The essentials:
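Yeast strain cln2 rad14, bearing defects in cell cycle control and DNA repair, serves as the test system; values reflect growth inhibition compared with vehicle.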

Assay [5] is described as follows: NCI Yeast Anticancer Drug Screen. Data for the bub3 strain (AID 167). The following applies: S. cerevisiae bub3 mutant strain, at 50.0 µM, hits give high values. The essentials: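 Whole-cell yeast assay. The mutant strain was incubated with compounds, and growth inhibition was determined by comparison with vehicle-treated cells.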
A short description of assay [6]: NCI Yeast Anticancer Drug Screen. Data for the mlh1 rad18 strain (AID 175). The following applies: S. cerevisiae mlh1 rad18 strain growth inhibition; at 50.0 µM; hits give high values. The essentials: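 Steps: expose repair-defective yeast to compound; measure growth; express inhibition against vehicle-treated controls.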

As for `CC1(C)CC2(CC3(C1)SCCS3)SCCS2`, the growth inhibition in assay [1] is -11.2%; in assay [2], -5.25%; in assay [3], -8.8%; in assay [4], 5.45%; in assay [5], -5.8%; in assay [6], 1.35%.
For `O=P(Nc1cccc(Cl)c1)(Nc1cccc(Cl)c1)c1ccccc1`, the growth inhibition was 96.8% (active) in assay [1]; 74.1% (active) in assay [2]; 96.9% (active) in assay [3]; 76.7% (active) in assay [4]; 85.3% (active) in assay [5]; 95.8% (active) in assay [6].
As for `Nc1cccc(N2N=C(C(=O)O)CC2=O)c1`, the growth inhibition in assay [1] is -7%; in assay [2], -19.8%; in assay [3], -40.9%; in assay [4], -12.7%; in assay [5], -2.7%; in assay [6], -15.6%.
Regarding `CCCC(C)C(=O)OC1CCCCC1` (stereo unspecified), the growth inhibition in assay [1] is 9.35%; in assay [2], 1.3%; in assay [3], -0.85%; in assay [4], -21.4%; in assay [5] it was 7.6%; in assay [6] it was 3%.
Take `N#C/C(=C/c1cccnc1)C(=O)c1ccccc1`: the growth inhibition in assay [1] was -6.1%; in assay [2] it was -18.9%; in assay [3], 1.3%; in assay [4], 12.6%; in assay [5] it was -22.6%; in assay [6], 7.15%.
With `CN(C)CC(N)C(=O)O` (stereo unspecified), the growth inhibition is -4.35% in assay [1]; -13.1% in assay [2]; -12.2% in assay [3]; -13.6% in assay [4]; -21.3% in assay [5]; -18.6% in assay [6].
For the molecule `Cc1ccc(NC(=O)CCc2cc(C(C)(C)C)nc(=S)[nH]2)cc1C`, the growth inhibition is -36.6% in assay [1]; -27.5% in assay [2]; -46.5% in assay [3]; -30.6% in assay [4]; -35.8% in assay [5]; -34% in assay [6].
Consider `CN(C)c1ncnc2cn[nH]c12`, for which the growth inhibition in assay [1] is 3.6%; in assay [2], -5.75%; in assay [3] it was 0.25%; in assay [4], 5.7%; in assay [5] it was 17.4%; in assay [6] it was 0.6%.
For `C=C1C(=O)O[C@@H]2[C@H]1CC[C@H](C)[C@@H]1CCC(=O)[C@@]21C`, the growth inhibition was 10% in assay [1]; -0.5% in assay [2]; 3.35% in assay [3]; 13.8% in assay [4]; 12.8% in assay [5]; 14.2% in assay [6].
With `C1CCCC(N2N=NC3C4CC(C5N=NN(C6CCCCCC6)C45)C32)CC1` (stereo unspecified), the growth inhibition in assay [1] is 12.8%; in assay [2], 17.5%; in assay [3], 7.65%; in assay [4] it was 64.8%; in assay [5], -8.55%; in assay [6], 11.7%.
For the molecule `CC(C)c1cccc(C(C)C)c1NC1=CC(=O)C(=O)c2ccccc21`, the growth inhibition in assay [1] was -7.25%; in assay [2], 14.4%; in assay [3], -16.8%; in assay [4], -0.2%; in assay [5], 4.85%; in assay [6], -7.85%.
Consider `O=C(COc1ccccc1Cl)N1N=C(c2ccccc2)CC1(O)c1ccccc1` (stereo unspecified), for which the growth inhibition in assay [1] is -4.25%; in assay [2], 10.1%; in assay [3] it was 25%; in assay [4], 8.35%; in assay [5], 19.6%; in assay [6], 15.9%.
For `FC1(F)C(F)(F)C(F)(F)C2(F)C(F)(F)C(F)(F)C(F)(F)C(F)(F)C2(F)C1(F)F` (stereo unspecified), the growth inhibition was -25.2% in assay [1]; -21.2% in assay [2]; -17.7% in assay [3]; 7.25% in assay [4]; -0.8% in assay [5]; -8.5% in assay [6].
In the case of `O=c1[nH]cnc2sc3c(c12)CCC3`, the growth inhibition in assay [1] is 30.6%; in assay [2], 6.9%; in assay [3], 14.2%; in assay [4], 13.4%; in assay [5] it was 3.1%; in assay [6] it was 1.55%.
For `O=C(Cl)CNS(=O)(=O)c1ccccc1`, the growth inhibition in assay [1] is 5.45%; in assay [2] it was 5.1%; in assay [3] it was 1%; in assay [4], 15.8%; in assay [5] it was 6.4%; in assay [6], 1.45%.
For `CC(=O)Nc1ccc(/C=N/Nc2ccccc2)cc1`, the growth inhibition in assay [1] was 97.9% (active); in assay [2], 98.8% (active); in assay [3], 98.5% (active); in assay [4], 96.6% (active); in assay [5], 98.5% (active); in assay [6], 98.7% (active).
With `O=NNc1ccc(Oc2ccccc2)cn1`, the growth inhibition in assay [1] is 15.4%; in assay [2], -13.5%; in assay [3], -7.9%; in assay [4], -9%; in assay [5], -19.8%; in assay [6] it was -1.85%.
For `COCCCNc1ncnc2c1cnn2-c1ccc(Cl)cc1`, the growth inhibition in assay [1] is -1.3%; in assay [2], -4.75%; in assay [3] it was -0.25%; in assay [4] it was 9.8%; in assay [5] it was -9.45%; in assay [6] it was -4.45%.
As for `COc1ccc(Cl)cc1NC(=O)Oc1cc2ccccc2cc1C(=O)Nc1ccccc1`, the growth inhibition in assay [1] was -9.4%; in assay [2] it was -8.05%; in assay [3] it was -21.4%; in assay [4], -25.1%; in assay [5] it was -3.25%; in assay [6], -13.8%.
As to `CCCCNCCS`, the growth inhibition in assay [1] was 14.1%; in assay [2], -14.6%; in assay [3], 2.7%; in assay [4] it was 6.9%; in assay [5], -8.55%; in assay [6], 8.5%.
With `CC(=O)CC1(O)C(=O)C(C(C)(C)C)=CC2(C(C)(C)C)OC12` (stereo unspecified), the growth inhibition in assay [1] was 2.25%; in assay [2], -13.1%; in assay [3], -3.45%; in assay [4], -10.1%; in assay [5], 6.25%; in assay [6] it was 0.25%.
As to `CCC(C(=O)NC1c2ccccc2Oc2ccccc21)c1ccccc1` (stereo unspecified), the growth inhibition in assay [1] is -0.85%; in assay [2], -9.85%; in assay [3] it was 0.55%; in assay [4], -12.4%; in assay [5], 4.5%; in assay [6], -2.5%.
Consider `CSC1=Nc2ccccc2N=C(c2ccccc2)C1`, for which the growth inhibition in assay [1] is 41.9%; in assay [2], -10.8%; in assay [3], 52%; in assay [4], 9.05%; in assay [5], 44.8%; in assay [6], 23.3%.
With `CCOC(=O)Nc1nc2ccccc2n1CN1CCOCC1`, the growth inhibition in assay [1] is -32.1%; in assay [2], -11.9%; in assay [3], -18.9%; in assay [4], -14.9%; in assay [5], -5.35%; in assay [6], -7.8%.
Consider `CCN(C)c1nc(N(C)CC)c2nc(N(C)CC)nc(N(C)CC)c2n1`, for which the growth inhibition in assay [1] was 1.95%; in assay [2] it was -3.4%; in assay [3], 17.8%; in assay [4], 4.5%; in assay [5] it was -14.5%; in assay [6] it was -65.1%.
As for `Cc1ccc(-c2c(N)nc(NC#N)nc2CCC(=O)Nc2ccccc2[N+](=O)[O-])cc1`, the growth inhibition in assay [1] is 1.9%; in assay [2], 1.35%; in assay [3], -14.6%; in assay [4], 5.5%; in assay [5] it was 3.7%; in assay [6] it was 5.4%.
Consider `O=c1c(Br)c(-c2ccccc2Br)[nH]c2ccccc12`, for which the growth inhibition is -1.25% in assay [1]; 13.7% in assay [2]; 11.3% in assay [3]; 0.4% in assay [4]; -3.45% in assay [5]; -13.9% in assay [6].
For `Cc1c(Cl)ccc2c1NC(=O)C2(O)CC(=O)c1ccc(Cl)cc1Cl` (stereo unspecified), the growth inhibition was 34.4% in assay [1]; 18.7% in assay [2]; 0.1% in assay [3]; -13.5% in assay [4]; 10.9% in assay [5]; 23.4% in assay [6].
For the molecule `CN1CC(CN2CCCCCC2)C(O)C(c2ccccc2)C1` (stereo unspecified), the growth inhibition in assay [1] was 1.7%; in assay [2], -7.1%; in assay [3], 18%; in assay [4], 7.85%; in assay [5] it was -1.5%; in assay [6] it was 27.6%.
Regarding `O=[N+]([O-])c1ccc(N2CCCC2)cc1`, the growth inhibition in assay [1] was 14.2%; in assay [2], -8.05%; in assay [3] it was -6.9%; in assay [4], 0.8%; in assay [5], 13.8%; in assay [6] it was -16.7%.
In the case of `Cc1ccc(Cl)cc1NC(=O)C(Br)C(Br)c1ccccc1` (stereo unspecified), the growth inhibition in assay [1] was 20.6%; in assay [2] it was -7.7%; in assay [3] it was 11.9%; in assay [4], 0.85%; in assay [5], -0.1%; in assay [6], 6.2%.
With `COc1ccc(CCNC(=O)Cc2ccc(Cl)cc2)cc1OC`, the growth inhibition is 3.65% in assay [1]; -4.65% in assay [2]; -9.7% in assay [3]; 4.2% in assay [4]; -5.75% in assay [5]; 0.2% in assay [6].
In the case of `ON=C(C1CCCCC1)C1CCCCC1`, the growth inhibition in assay [1] is -7.35%; in assay [2], -29.1%; in assay [3], -13%; in assay [4], -37.6%; in assay [5], -18.3%; in assay [6], -32.9%.
In the case of `CCOC(=O)N(CCCl)C(=O)C(C)C`, the growth inhibition in assay [1] is -21.6%; in assay [2], -39.1%; in assay [3] it was -10.6%; in assay [4], 24.8%; in assay [5], -25.2%; in assay [6] it was -11.1%.
In the case of `Cc1[nH]n(C(N)=S)c(=O)c1N=Nc1c(Cl)cccc1Cl`, the growth inhibition in assay [1] was 55.4%; in assay [2], 14.9%; in assay [3], 63.2%; in assay [4], -37.4%; in assay [5] it was 11.9%; in assay [6], 51%.
For `COc1ccc(C(=O)N=Nc2ccccc2)cc1`, the growth inhibition in assay [1] was 0.05%; in assay [2], 0.7%; in assay [3], -6.85%; in assay [4], -49.9%; in assay [5], 3.35%; in assay [6], -13.1%.

The values above are taken from PubChem BioAssay (NCI).
